Compound activity as filed in PubChem BioAssay.
Peg3 promoter = Peg3 promoter-driven luciferase inhibitors, primary screen, cell-based, HeLa, luciferase luminescence | HeLa PEG-Prom luciferase reporter, overnight | inhibition, % at 20 µM | actives 1.7% (n = 360,000) | AID 588405, 2011;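 active means inhibition of at least 50% at 20 µM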
Shn3 3UTR inh = reduction of Shn3 3'UTR firefly luciferase signal, primary screen, Schnurri-3 inhibitor project, cell-based, Clone20 osteoblasts, set 2; Clone20 osteoblast Shn3 3'UTR firefly luciferase, 24 h; inhibition, % at 12.5 µM; actives 0.52% (n = 360,000);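 active means mean inhibition of at least 75% with every replicate also reaching 75%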
CF NFkB block = inhibitors of PAF-induced NF-kB signaling, primary screen, cell-based, GFP fluorescence, uHTS | KKLEB NF-kB-GFP reporter, GFP fluorescence overnight | inhibition, % at 5 µM | actives 0.86% (n = 360,000);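 active means at least 50% inhibition at 5 µM, scaled per plate between neutral and stimulator controls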;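 further: PAF is a Pseudomonas aeruginosa culture filtrate used as stimulus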
KKLEB cytotox = cytotoxicity in KKLEB CF airway cells, primary screen, cytotoxicity control for CF NF-kB inhibitor project, cell-based, uHTS, fluorescence assay plates; AID 602141, 2011; actives 0.36% (n = 360,000); KKLEB CF airway cells viability, ATPlite luminescence, overnight; active compounds read low; cells stimulated with P. aeruginosa culture filtrate; activity change (cytotoxicity), % at 5 µM;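 active means corrected activity change at or below -50% at 5 µM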
TRPM1 prom inh = inhibitors of MITF-dependent TRPM1 promoter reporter, primary screen, cell-based, SK-MEL-5, single point, luciferase | inhibition, % at 12.5 µM | actives 0.83% (n = 330,000) | AID 488899, 2010 | SK-MEL-5 TRPM1 promoter luciferase, 24 h;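 active means mean inhibition across replicates of 60% or more, whatever share of single replicates reaches that level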
HIF-2a inh = HIF-2a reporter inhibitors, primary screen, luminescence, 786-0 RCC cells; inhibition, % at 18.8 µM; 786-0 RCC cells HIF-2a reporter, luciferase luminescence, overnight; actives 0.72% (n = 360,000);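 active means inhibition of the luminescence signal of 40% or more relative to plate controls, in a single-dose primary screen at 18.75 µM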
Of the large screens only hits and unclear results are named; the others gave an inactive call. Rows were chosen to be rich in hits. Some 2.8% of all compounds tested hit in one or more screens of this group.

S=c1[nH]nc(-c2cc(-c3ccccc3)n[nH]2)n1/N=C/c1ccccc1	none
CCc1ccc(C2=NN(c3ccc(S(N)(=O)=O)cc3)C(c3ccc(F)cc3)C2)cc1 (stereo not drawn)	Peg3 promoter 67
CC(C)(C)c1ccc(OC(=O)Nc2ccc(O)c(C(=O)O)c2)cc1	HIF-2a inh 69
S=C(Nc1ccc2nccnc2c1)N1CCOCC1	none
Cc1ccccc1C(=O)Nc1cccc(NC(=O)c2ccc(-c3ccc(Br)cc3)o2)c1	KKLEB cytotox -53.4
O=C(CC1S/C(=N/N=C2CCCCCC2)NC1=O)Nc1ccc(Br)cc1F (stereo not drawn)	none
O=C(Cn1c2ccccc2c(=O)c2ccccc21)N/N=C/c1cc([N+](=O)[O-])ccc1N1CCCCCC1	none
COc1cc(/C=C2\SC(N)=NC2=O)ccc1O	CF NFkB block 73
Cc1ccc2cc(C)c(SCC(=O)Nc3cc(C)on3)nc2c1	none
COc1ccc(NC(=O)N(C)[C@H]2C[C@H]3c4[nH]c5ccc(-c6ccc(OC)cc6)cc5c4CCN3C(=O)[C@H]2[C@H](C)O)cc1	none (no result: TRPM1 prom inh)
Cc1ccc(NC(=O)CN2C(=O)NC(Cc3ccccc3)C2=O)c(Br)c1 (stereo not drawn)	none
CSCCNC(=O)C1(C)CCN1C(=O)CCc1ccccc1 (stereo not drawn)	none (no result: TRPM1 prom inh)
C#CCOCCOCCOCCNc1nc(N2CCN(C(=O)CCCCCCCCCCNC(=O)[C@H](CCCCN)n3cc(CCO)nn3)CC2)nc(N2CCN(C(=O)CCCCCCCCCCNC(=O)[C@H](CCCCN)n3cc(CCO)nn3)CC2)n1	none
CCC(C)Sc1cc(-c2nc3ccccn3c2NC2CCCCC2)ccc1OC (stereo not drawn)	Peg3 promoter 94.8
Cc1ccc(-c2nnn(CC(=O)N(Cc3cccs3)C(C(=O)NC3CCCC3)c3ccncc3)n2)cc1 (stereo not drawn)	TRPM1 prom inh 73
O=C(Cn1nnc(-c2ccccc2NC(=O)c2ccccc2)n1)Nc1ccc2c(c1)OCCO2	KKLEB cytotox -54
Cc1ccc(C)c(OCc2cc(C(=O)NC3CCOC(C)(C)C3)no2)c1 (stereo not drawn)	none
CC[C@H](C)[C@@H]1NC(=O)[C@@H](CC(C)C)NC(=O)[C@H](C(C)C)NC(=O)[C@H]2CSSC[C@H](NC1=O)C(=O)N2	Peg3 promoter 98, Shn3 3UTR inh 89, CF NFkB block 82, KKLEB cytotox -106, HIF-2a inh 96 (no result: TRPM1 prom inh)
CN1CCN(CC(=O)Nc2c(C#N)cnn2-c2ccccc2)CC1	none (no result: TRPM1 prom inh)
O=C1COc2ccccc2N1Cc1ccc(Cl)cc1	none
O=C(N/N=C/c1ccccc1O)c1cccc(C(F)(F)F)c1	Shn3 3UTR inh 93
C=CCOc1ccccc1CN(C(=O)CCl)c1ccc2c(c1)OCO2	CF NFkB block 92, KKLEB cytotox -85
CC(C)n1cnc2c(Nc3cccc(Cl)c3)nc(NCCCO)nc21	none
COc1ccc(C(=O)/C=C/Sc2nc3ccccc3o2)cc1	Peg3 promoter 90.8, CF NFkB block 54.4 (no result: Shn3 3UTR inh)
O=S(=O)(NC1c2cccc3cccc(c23)C1N1CCNCC1)c1ccc(Cl)cc1 (stereo not drawn)	Peg3 promoter 77
N#CC1=C(N)C(C#N)(C#N)[C@H](c2cccnc2)[C@H]2CN(C(=O)OCc3ccccc3)CC=C12	none
Cn1c(CCN2CCN(c3ccccn3)CC2)nc2cc(NC(=O)COc3ccc(Cl)cc3)ccc21	Peg3 promoter 52
CCc1ccc(-n2c(O)c(C=NCCN(CC)CC)c(=O)[nH]c2=O)cc1	Shn3 3UTR inh 96
Cc1ccc(C(=O)O)cc1N1C(=O)c2cccc3c([N+](=O)[O-])ccc(c23)C1=O	none
Cc1c(C(=O)N(C)Cc2ccccc2)oc2ccc(S(=O)(=O)N3CCCC3)cc12	none
Cc1cc(C)nc(S/C=C/C(=O)c2ccccc2F)n1	Peg3 promoter 97, CF NFkB block 76, TRPM1 prom inh 87
O/N=C(\c1ccccc1)C(O)c1ccccc1 (stereo not drawn)	none
CC1CCC(C(C)C)C(OCC(O)CNC(C)c2ccccc2)C1 (stereo not drawn)	Peg3 promoter 106
CCc1cc(C(=O)c2ccc(C)cc2)c(NC(=O)CCl)s1	none
Cc1cccc(C(=O)n2c(=S)nc3cc(C)ccn32)c1	none
O=C(Nc1ccc(N2CCN(C(=O)c3ccccc3)CC2)cc1)c1ccc2c(c1)OCCO2	none
CN(C)P(=O)(Nc1cccc2ccccc12)Nc1cccc2ccccc12	Shn3 3UTR inh 88 (no result: TRPM1 prom inh)
CC(C)(C)c1cc(C(=O)NN)n(Cc2ccc(F)cc2)n1	none
Cc1cccc(CN2C(=O)[C@@H]3Cc4c([nH]c5ccccc45)C(C)(C)N3C2=O)c1	none
O=C(Nc1ccc(OC(F)(F)F)cc1)Nc1cccc([N+](=O)[O-])c1	Peg3 promoter 55, CF NFkB block 66, KKLEB cytotox -65
CCN1/C(=C/C=C/c2sc3ccccc3[n+]2CC)Sc2ccccc21	Peg3 promoter 77.6, Shn3 3UTR inh 94.8, TRPM1 prom inh 98.9
CCCCNc1c(-c2ccc(OC)c(SC(C)CC)c2)nc2ccc(Cl)cn12 (stereo not drawn)	none
C[C@H](CO)N1C[C@H](C)[C@@H](CN(C)S(C)(=O)=O)Oc2c(NC(=O)Nc3ccc4c(c3)OCO4)cccc2C1=O	none
Cc1ccc(C(=O)C[n+]2cc(-c3ccc(C)cc3)n3c2CCCCC3)cc1	TRPM1 prom inh 76
CCN(CC)CCOC(=O)c1ccc(NC(=O)CCCN2C(=O)S/C(=C/c3ccc(OC)cc3)C2=S)cc1	Peg3 promoter 108, HIF-2a inh 79
Cc1[nH]c(-c2ccc(F)cc2)cc1C(=O)N1CCN(c2ccccc2F)CC1	none
Cc1ccc(NS(=O)(=O)c2ccc(-c3cnc(C4CC4)o3)cc2)cc1	none
